# Reference: the supplement of paper PMC9254222
# Over roughly 1,100 compounds, “Wnt reporter firefly/Renilla luciferase ratio relative to plate median” has its median near 1.1; the highest 2% begin near 1.6. For the sample, the highest values were picked, then their nearest neighbours and some compounds at random.
# Test system: HEK293T (UBE3A T485A transfected, BAR Wnt reporter)
# Assay: Wnt reporter firefly/Renilla luciferase ratio relative to plate median (fold (linear ratio)); higher = more Wnt/beta-catenin reporter activation
# Settings: 24 h
# In short: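 HEK293T cells were seeded at 4500 cells/well in white 384-well plates and grown in DMEM with 10% FBS at 37°C and 5% CO2. The cells were transfected using Fugene 6 with a BAR firefly luciferase Wnt reporter, TK-Renilla and an expression plasmid, and four hours later robots added the chemicals at 0.01–100 uM for 24 h before a Dual-Glo luciferase readout. Wnt activity was taken as the firefly/Renilla ratio and cell health as raw Renilla, each median-centred per plate. Values are averages of four biological replicates.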
SMILES,Wnt reporter firefly/Renilla luciferase ratio (concentration: 0.01 uM),Wnt reporter firefly/Renilla luciferase ratio (concentration: 0.1 uM),Wnt reporter firefly/Renilla luciferase ratio (concentration: 1 uM),Wnt reporter firefly/Renilla luciferase ratio (concentration: 10 uM),Wnt reporter firefly/Renilla luciferase ratio (concentration: 100 uM)
CCCC1COC(Cn2cncn2)(c2ccc(Cl)cc2Cl)O1 (stereo not given) [Propiconazole],0.957,1.03,1.17,0.78,
CCNc1nc(Cl)nc(NC(C)(C)C#N)n1 [Cyanazine],0.787,0.905,0.962,0.88,1.15
CCCCCCCCCCCCCN1CC(C)OC(C)C1 (stereo not given) [Tridemorph],,1.09,1.23,1.04,1.05
Nc1cc2c3c(c1)C(c1ccccc1)=N[C@@H](NC(=O)c1cccnc1)C(=O)N3CC2,,1.19,0.977,1.24,0.802
CC(Cl)(Cl)C(=O)O [Dalapon],,1.05,1.18,1.08,1.25
Nc1c(Cl)c(Cl)nc(C(=O)O)c1Cl [Picloram],0.972,1.47,1,1.13,1.28
CNC(=S)[S-].O.O.O.[Na+] [Metam-sodium hydrate],0.905,0.921,0.977,1.06,1.1
O=[N+]([O-])C(Br)(CO)CO [Bronopol],,1.17,1.15,1.07,
Cc1ccccc1O [o-Cresol],,1.01,0.966,1.1,1.15
CCCCC(CC)COC(=O)c1ccccc1C(=O)OCC(CC)CCCC (stereo not given) [Di(2-ethylhexyl) phthalate],0.948,0.902,1.01,1.09,0.42
c1cc2ccc3cccc4ccc(c1)c2c34 [Pyrene],,1.09,0.96,1.05,0.354
CCOP(=S)(OCC)SCSCC [Phorate],,1.03,0.934,1.08,1.3
Clc1ccccc1-c1nnc(-c2ccccc2Cl)nn1 [Clofentezine],1.31,1.25,0.999,1.19,1.59
O=C(O)C(F)(F)C(F)(F)C(F)(F)C(F)(F)C(F)(F)C(F)(F)F [Perfluoroheptanoic acid],,0.82,1.02,0.932,0.483
CCOCCOC(C)=O [2-Ethoxyethyl acetate],,1.05,0.896,1.18,1.3
CCCCOC(=O)c1ccccc1C(=O)OCCCC [Dibutyl phthalate],0.897,0.942,0.947,1.05,0.275
COP(=S)(OC)Oc1ccc([N+](=O)[O-])cc1 [Methyl parathion],1.23,1.05,1.21,1.02,0.89
Cl[C@H]1[C@H](Cl)[C@@H](Cl)[C@H](Cl)[C@@H](Cl)[C@@H]1Cl [beta-Hexachlorocyclohexane],,1.05,0.913,1.12,1.03
CCC(C)(c1ccc(O)cc1)c1ccc(O)cc1 [Bisphenol B],,1.11,0.969,0.999,0.0398
Oc1ccccc1Cl [2-Chlorophenol],,0.951,0.944,1.24,1.52
"O=[N+]([O-])c1ccc(Cl)c(Cl)c1 [3,4-Dichloronitrobenzene]",,1.21,1.14,1.29,1.54

SMILES,Wnt reporter firefly/Renilla luciferase ratio (concentration: 0.01 uM),Wnt reporter firefly/Renilla luciferase ratio (concentration: 0.1 uM),Wnt reporter firefly/Renilla luciferase ratio (concentration: 1 uM),Wnt reporter firefly/Renilla luciferase ratio (concentration: 10 uM),Wnt reporter firefly/Renilla luciferase ratio (concentration: 100 uM)
CN(C)C(=S)SSC(=S)N(C)C [Thiram],1.62,1.39,1.06,1.24,
CCC(C)c1cc([N+](=O)[O-])cc([N+](=O)[O-])c1O (stereo not given) [Dinoseb],,0.797,0.806,0.929,
CC(C)OC(=O)Nc1cccc(Cl)c1 [Chlorpropham],1.45,1.78,1.23,1.47,0.823
CCC(=O)Nc1ccc(Cl)c(Cl)c1 [Propanil],1.31,1.71,0.955,1.25,0.294
CCCC(=NOCC)C1=C(O)CC(CC(C)SCC)CC1=O (stereo not given) [Sethoxydim],1.27,1.07,1.15,1.2,0.758
O=[N+]([O-])c1ccc(Cl)cc1 [1-Chloro-4-nitrobenzene],,1.04,1.2,1.02,1.38
C=C(C)[C@H]1Cc2c(ccc3c2O[C@@H]2COc4cc(OC)c(OC)cc4[C@@H]2C3=O)O1 [Rotenone],0.948,0.675,0.7,0.862,
COP(=S)(OC)Oc1ccc(SC)c(C)c1 [Fenthion],1.02,0.993,1.04,1.08,0.984
C#CCC1=C(C)C(OC(=O)C2C(C=C(C)C)C2(C)C)CC1=O (stereo not given) [Prallethrin],0.931,0.996,1.04,1.05,0.276
CCOC(=O)COc1cc(-c2nn(C)c(OC(F)F)c2Cl)c(F)cc1Cl [Pyraflufen-ethyl],1.13,1.63,1.05,1.09,1.13
N#CSCSC#N [Methylene bis(thiocyanate)],0.967,0.976,1.05,1.31,
CC(C)(C)C(O)(CCc1ccc(Cl)cc1)Cn1cncn1 (stereo not given) [Tebuconazole],,1.04,0.915,0.972,0.461
CNC(=O)N(C)c1nnc(C(C)(C)C)s1 [Tebuthiuron],1.35,1.39,1.32,1.67,1.5
CO/C=C(/C(=O)OC)c1ccccc1Oc1cc(Oc2ccccc2C#N)ncn1 [Azoxystrobin],1.4,1.25,1.04,0.786,0.984
Cc1cccc([N+](=O)[O-])c1 [3-Nitrotoluene],,1.02,1.03,0.836,1.17
CCNc1nc(Cl)nc(NC(C)C)n1 [Atrazine],1.45,1.38,1.15,1.29,1.18
CS(=O)(=O)c1cc(C(F)(F)F)ccc1C(=O)c1cnoc1C1CC1 [Isoxaflutole],1.11,1.4,1.02,1.36,1.45
COc1ccc(C(c2ccc(OC)cc2)C(Cl)(Cl)Cl)cc1 [Methoxychlor],0.858,1.13,1.12,1.25,1.04
ClC1=C(Cl)C2(Cl)C3C4OC4C(Cl)C3C1(Cl)C2(Cl)Cl (stereo not given) [Heptachlor epoxide],,1.18,1.23,1.06,1.5
c1ccc2c(c1)Nc1ccccc1S2 [Phenothiazine],,1.08,1.01,0.726,0.188
